# Source: PubChem BioAssay (NCI)
# This is part of a sample that, as a whole, favours compounds with a hit. Of some 83,000 tested, about 20% had one in any assay.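 Results are percent growth after 48 hours of single-concentration exposure. 100 means growth as in untreated cells, lower positive values show inhibition; negative values down to -100 show cell death.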 A number with no mark means an inactive call. Activity calls are given as the source filed them. Rule for the calls: active = growth percent below 10; inactive = the rest.
# Columns and labels:
# Assay in all cases: NCI-60 one-dose screen, 48 h (100 = growth as untreated, 0 = no growth, -100 = all killed)
# [1] = tested on: HCT-15 colon; conditions: 10 µM unless noted
# [2] = tested on: HT29 colon; conditions: 10 µM unless noted
# [3] = tested on: SNB-75 CNS; conditions: 10 µM unless noted
# [4] = tested on: U251 CNS; conditions: 10 µM unless noted
# [5] = tested on: SK-MEL-5 melanoma; conditions: 10 µM unless noted
# [6] = tested on: UACC-62 melanoma; conditions: 10 µM unless noted
# [7] = tested on: LOX IMVI melanoma; conditions: 10 µM
# [8] = tested on: SK-MEL-28 melanoma; conditions: 10 µM unless noted
# [9] = tested on: SK-MEL-2 melanoma; conditions: 10 µM unless noted
# [10] = tested on: EKVX NSCLC; conditions: 10 µM unless noted
# [11] = tested on: SN12C renal; conditions: 10 µM unless noted
# [12] = tested on: TK-10 renal; conditions: 10 µM unless noted
# [13] = tested on: ACHN renal; conditions: 10 µM unless noted
# [14] = tested on: CAKI-1 renal; conditions: 10 µM unless noted
# [15] = tested on: A498 renal; conditions: 10 µM unless noted
# [16] = tested on: CCRF-CEM leukemia; conditions: 10 µM unless noted
# [17] = tested on: MOLT-4 leukemia; conditions: 10 µM unless noted
# [18] = tested on: SNB-19 CNS; conditions: 10 µM unless noted
# [19] = tested on: PC-3 prostate; conditions: 10 µM unless noted
# [20] = tested on: UO-31 renal; conditions: 10 µM unless noted
Structure (SMILES),growth [1],growth [2],growth [3],growth [4],growth [5],growth [6],growth [7],growth [8],growth [9],growth [10],growth [11],growth [12],growth [13],growth [14],growth [15],growth [16],growth [17],growth [18],growth [19],growth [20]
CC1(C)CC[C@]2(C(=O)O)CC[C@]3(C)C(=CCC4[C@@]5(C)C[C@@H](O)[C@@H]6OC(c7ccc(F)cc7)OC[C@@]6(C)C5CC[C@]43C)C2C1 (stereo partly drawn),13.4%,25.4%,82.3%,14.7%,17.2%,45.5%,19.9%,53.9%,18.1%,20.5%,31.8%,26.9%,13.3%,33.6%,46.8%,14.6%,8.69% (active),–,–,–
O=C(Cn1c(/C=C/c2ccccc2)nc2ccccc2c1=O)Nc1ccccc1,76.6%,98.5%,–,35.8%,97.3%,90.1%,43.2%,111%,94.7%,124%,31%,75.6%,1.89% (active),8.48% (active),-29.9% (active),71.4%,73%,67.8%,76.1%,24.7%
C=C1CCC2C3(C)COC(c4ccccc4)OC3CCC2(C)C1CC(Sc1ccccc1)C1=CCOC1=O (stereo not drawn),5.46% (active),13.8%,–,17.5%,55.2%,39.5%,-98% (active),82.5%,59.4%,69.3%,25.7%,106%,65.1%,78.4%,140%,-1.92% (active),-14.3% (active),85.5%,29.3%,45.5%
CCCCCCCCc1ccc(C(=O)Nc2cccc(P(=O)(O)O)c2)cc1,100%,114%,99.9%,–,97.7%,91.8%,103%,107%,106%,103%,–,105%,110%,93.6%,105%,79.6%,98.6%,–,92.9%,97.5%
COc1cccc(/C=C/c2nc3ccccc3c(=O)n2CC(=O)Nc2ccc(Cl)cc2)c1,88.3%,64.4%,–,27.8%,101%,95.1%,39.8%,99.2%,111%,109%,39.2%,32.2%,-1.49% (active),60.5%,25.1%,86.1%,90.6%,76.3%,76.3%,16%
CCC(C)(C)c1ccc(OCCCCN2CCN(c3ccncc3)CC2)cc1,-1.1% (active),6.61% (active),69.5%,-11.8% (active),-99.4% (active),-74.5% (active),-76.8% (active),-6.03% (active),63.2%,28%,–,70.8%,–,43.5%,88.9%,2.23% (active),1.66% (active),–,–,40.2%
CNC(=O)c1cc(Oc2ccc3nc(NC(=O)Nc4cccc(OC(F)(F)F)c4)sc3c2)ccn1,51.1%,25%,6.6% (active),–,53.7%,-4.81% (active),–,31.9%,-20.5% (active),42.8%,23.4%,-33.7% (active),-2.02% (active),-8.87% (active),8.49% (active),52.9%,–,–,4.97% (active),14.5%
N/N=C(\N)c1c(N)nc(=S)[nH]c1-c1ccc(Cl)cc1Cl,111%,111%,–,104%,108%,93.8%,106%,116%,109%,116%,105%,147%,107%,96.9%,125%,94.6%,–,93.4%,96.8%,85.8%
COc1c(F)ccc(C(=O)Nc2ccc3nc(NC(=O)C4CCCN(S(=O)(=O)c5ccc(C#N)cc5)C4)sc3c2)c1F (stereo not drawn),90.1%,85.8%,–,89.3%,82.5%,78.7%,95.4%,105%,97.1%,96.2%,94.6%,112%,97.4%,90.6%,101%,92.2%,62.4%,100%,81.9%,68.8%
Cn1cc(-c2cc(N)n3nc(-c4c[nH]c5ccccc45)cc3n2)c2cccnc21,-10.2% (active),-38.1% (active),–,20%,23.1%,-84% (active),-85.8% (active),-81.6% (active),64.5%,85.6%,12.4%,92%,3.49% (active),23.9%,129%,-21.5% (active),-29.4% (active),59.9%,5.88% (active),12.2%
CCCn1cc(-c2nc(Nc3ccc(C(=O)NCCCCNc4cccc5c4C(=O)N(C4CCC(=O)NC4=O)C5=O)cc3)nc3[nH]ccc23)cn1 (stereo not drawn),40.1%,28.1%,–,54.1%,15.8%,74.6%,90.5%,59.3%,10.4%,54.4%,12.3%,59.1%,75.7%,27.3%,-2.58% (active),-15.1% (active),-37.9% (active),23.4%,3.62% (active),73.9%
C=C1CC[C@@H]2[C@]3(C)COC(c4cn[nH]c4-c4ccc(F)cc4)O[C@@H]3CC[C@@]2(C)[C@@H]1C/C=C1/C(=O)OCC1O (stereo partly drawn),-56.8% (active),-2.38% (active),–,-83.2% (active),-79% (active),-73.7% (active),-100% (active),-75.6% (active),-39% (active),-6.56% (active),-51.4% (active),-19.1% (active),-80.3% (active),1.51% (active),146%,-3.97% (active),1.15% (active),21.6%,8.84% (active),-80.4% (active)
O=C(N1c2ccccc2Sc2ccccc21)n1ccc2cccnc21,40.2%,60.7%,–,51.3%,45.9%,47.5%,44.8%,76.9%,73.6%,79.3%,81.1%,90.7%,88.2%,53.6%,109%,63.2%,38.3%,74.3%,39.8%,55.6%
Cn1cc(-c2cc(N)n3nc(-c4c[nH]c5ccccc45)cc3n2)c2cc(Br)cnc21,-58.5% (active),-80.7% (active),–,-79.7% (active),-94.2% (active),-95% (active),-94.1% (active),-96.2% (active),-72.6% (active),-60.4% (active),-81.5% (active),-58.2% (active),-74.6% (active),-36% (active),-28.6% (active),-36.2% (active),-52% (active),-39.6% (active),-43.3% (active),-42.1% (active)
COc1ccc(-c2ccnc(SCc3cc4ccccc4[nH]c3=O)n2)cc1OC,39.5%,-80.8% (active),–,-13.5% (active),1.35% (active),1.83% (active),18.8%,9.54% (active),17.4%,-16.6% (active),-37.6% (active),22.9%,-76.6% (active),-67% (active),-18.9% (active),106%,74%,-7.41% (active),-21.9% (active),-73.4% (active)
Cn1cc(NC(=O)c2cc(NC(=O)c3ccc(C#Cc4ccccc4)cc3)cn2C)cc1C(=O)NCCCN1CCOCC1,-59.4% (active),-71.2% (active),–,-70.1% (active),-92% (active),-90.9% (active),-100% (active),-91.8% (active),86.2%,80.9%,40%,126%,63.8%,56.9%,114%,0.88% (active),-19.3% (active),73.3%,29.8%,67.8%
